From PubChem BioAssay
The source made the active and inactive calls.

How the values were obtained:
[1] = system: Plasmodium falciparum Sir2 (PF13_0152, Sir2A); assay: pfSir2 binders on small-molecule microarrays, primary screen, biochemical, small-molecule microarray, 635 nm fluorescence (AID 1098); settings: small-molecule microarray binding, fluorescence 635 nm; higher = more signal;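 further: score merges spot fluorescence intensity with its signal-to-noise ratio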
[2] = small-molecule microarray binders of probe aDKK1, primary screen, biochemical, biotinylated probe, 635/667 nm fluorescence (AID 1099); settings: higher = more signal;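 further: score merges 667nm spot fluorescence with signal to noise across triplicate slides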
[3] = small-molecule microarray binders of probe aCHRDL2, primary screen, biochemical, biotinylated probe, 635/667 nm fluorescence (AID 1100); settings: higher = more signal
[4] = splicing luciferase reporter signal modulators, primary screen, spliceosome inhibition project, cell-based, HEK293, splice +/- reporter (AID 1101); settings: luminescence, 24 h, higher = more signal, called active from +8 up or from −8 down;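 further: HEK293 cells carrying a splicing-competent luciferase reporter gene; test concentration not given here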
[5] = target: Fibroblast growth factor 10 (Homo sapiens) (UniProt O15520); assay: FGF10 binders on small-molecule microarrays, primary screen, biochemical, small-molecule microarray, 635 nm fluorescence (AID 1102); settings: FGF10 binding, fluorescence 635 nm, higher = more signal
[6] = system: glycogen synthase kinase-3 (GSK3A per assay name; protocol says GSK3B); assay: GSK3 binders on small-molecule microarrays, primary screen, biochemical, small-molecule microarray, 635 nm fluorescence, GSK3A (AID 1103); settings: small-molecule microarray binding, fluorescence 635 nm; higher = more signal; further: the record names both GSK3A and GSK3B
[7] = target: Epidermal growth factor receptor (Homo sapiens) (UniProt P00533); assay: EGFR binders on small-molecule microarrays, primary screen, biochemical, small-molecule microarray, 635 nm fluorescence (AID 1104); settings: EGFR binding, higher = more signal;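 further: score merges 667 nm emission intensity with spot signal to noise over triplicate slides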
[8] = target: Follistatin-related protein 3 (Homo sapiens) (UniProt O95633); assay: FSTL3 binders on small-molecule microarrays, primary screen, biochemical, small-molecule microarray, 635 nm fluorescence (AID 1105); settings: FSTL3 binding, higher = more signal;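 further: score merges emission near 667 nm and signal to noise per printed spot across three slides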
[9] = target: Dickkopf-related protein 1 (Homo sapiens) (UniProt O94907); assay: DKK1 binders on small-molecule microarrays, primary screen, biochemical, small-molecule microarray, 635 nm fluorescence scan (AID 1106); settings: DKK1 binding, higher = more signal;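 further: score merges emission near 667 nm with signal to noise over three replicate slides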
[10] = system: Inhibin beta A chain (activin A); assay: INHBA (activin A) binders on microarrays, primary screen, biochemical, small-molecule microarray, 635 nm fluorescence scan (AID 1107); settings: small-molecule microarray binding, higher = more signal;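 further: mouse activin A protein probed at 4.33 µg/mL on printed slides; score merges bound-protein fluorescence near 667 nm with spot signal-to-noise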
[11] = system: Human papillomavirus type 1a protein E7 (residues 44-93); assay: HPV1a E7 fragment binders on microarrays, primary screen, biochemical, small-molecule microarray, residues 44-93, 635 nm fluorescence (AID 1108); settings: small-molecule microarray binding, fluorescence 635 nm; higher = more signal;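 further: E7 fragment applied at 1 µg/mL in TBST for 1 h at 4 C; score combines spot fluorescence with its signal to noise ratio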
[12] = modulators of HCV replicon luciferase signal, primary screen, HCV replication inhibitor project, Huh7 cells, luciferase reporter (AID 1109); settings: 48 h, higher = more signal;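 further: huh7 hepatoma cells harbouring a luciferase neomycin HCV replicon reporter; luciferase luminescence as measure of HCV replicon replication; test concentration not given here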
[13] = target: Left-right determination factor 2 (Homo sapiens) (UniProt O00292); assay: LEFTY2 binders on small-molecule microarrays, primary screen, biochemical, small-molecule microarray, 635 nm fluorescence scan (AID 1110); settings: LEFTY2 binding, higher = more signal
[14] = target: Calmodulin-1 (Homo sapiens) (UniProt P0DP23); assay: CALM1 binders on microarrays, EGTA buffer, profiling panel, biochemical, small-molecule microarray, Cy5-labelled CALM1 (AID 1111); settings: Cy5-CALM1 binding fluorescence, higher = more signal;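 further: labelled calmodulin applied in Tris saline Tween buffer holding calcium plus EGTA and DTT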
[15] = target: Calmodulin-1 (Homo sapiens) (UniProt P0DP23); assay: calcium-bound CALM1 binders on microarrays, profiling panel, artefact control for SMM control-protein annotation, biochemical, small-molecule microarray, Cy5-labelled CALM1, plus calcium (AID 1112); settings: Cy5-CALM1 binding fluorescence, higher = more signal;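 further: score merges spot fluorescence with signal to noise from triplicate slides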
[16] = small-molecule microarray binders of probe aWnt5a, primary screen, biochemical, biotinylated probe, 635/667 nm fluorescence (AID 1113); settings: higher = more signal;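 further: score merges 667 nm fluorescence intensity with signal-to-noise per printed feature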
[17] = small-molecule microarray binders of probe aShh, primary screen, biochemical, biotinylated probe, 635/667 nm fluorescence (AID 1114); settings: higher = more signal;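 further: probe is biotin-labelled aShh protein from a stem cell growth factor screen; measures binding of labelled protein to compounds printed on the slide; score merges feature fluorescence at 667 nm with signal-to-noise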
[18] = small-molecule microarray binders of probe aNog, primary screen, biochemical, biotinylated probe, 635/667 nm fluorescence (AID 1115); settings: higher = more signal;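 further: probe is biotinylated aNog protein used at 0.15 µg/mL for 1 h at 4 C; z-score combines 667 nm fluorescence of each spot with its signal to noise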
[19] = target: Torsin-1A-interacting protein 1 (Homo sapiens) (UniProt Q5JTV8); assay: LAP1 binders from COS7 cell lysate, primary screen, small-molecule microarray, 635/667 nm fluorescence (AID 1116); settings: COS7-hLAP1 lysate binding, 635 nm fluorescence, higher = more signal
[20] = target: Alpha-bungarotoxin (Bungarus multicinctus) (UniProt P60615); assay: alpha-bungarotoxin binders on microarray, profiling panel, artefact control for SMM control protein annotation, biochemical, small-molecule microarray, Alexa647 label, 635/667 nm fluorescence (AID 1117); settings: alpha-BTX-A647 binding fluorescence, higher = more signal
Chain of Alpha-bungarotoxin (Bungarus multicinctus) (P60615 whole entry, looked up): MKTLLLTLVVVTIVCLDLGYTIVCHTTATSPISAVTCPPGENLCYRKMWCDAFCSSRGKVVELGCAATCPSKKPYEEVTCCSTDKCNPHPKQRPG

Chain of Epidermal growth factor receptor (Homo sapiens) (P00533 whole entry, looked up): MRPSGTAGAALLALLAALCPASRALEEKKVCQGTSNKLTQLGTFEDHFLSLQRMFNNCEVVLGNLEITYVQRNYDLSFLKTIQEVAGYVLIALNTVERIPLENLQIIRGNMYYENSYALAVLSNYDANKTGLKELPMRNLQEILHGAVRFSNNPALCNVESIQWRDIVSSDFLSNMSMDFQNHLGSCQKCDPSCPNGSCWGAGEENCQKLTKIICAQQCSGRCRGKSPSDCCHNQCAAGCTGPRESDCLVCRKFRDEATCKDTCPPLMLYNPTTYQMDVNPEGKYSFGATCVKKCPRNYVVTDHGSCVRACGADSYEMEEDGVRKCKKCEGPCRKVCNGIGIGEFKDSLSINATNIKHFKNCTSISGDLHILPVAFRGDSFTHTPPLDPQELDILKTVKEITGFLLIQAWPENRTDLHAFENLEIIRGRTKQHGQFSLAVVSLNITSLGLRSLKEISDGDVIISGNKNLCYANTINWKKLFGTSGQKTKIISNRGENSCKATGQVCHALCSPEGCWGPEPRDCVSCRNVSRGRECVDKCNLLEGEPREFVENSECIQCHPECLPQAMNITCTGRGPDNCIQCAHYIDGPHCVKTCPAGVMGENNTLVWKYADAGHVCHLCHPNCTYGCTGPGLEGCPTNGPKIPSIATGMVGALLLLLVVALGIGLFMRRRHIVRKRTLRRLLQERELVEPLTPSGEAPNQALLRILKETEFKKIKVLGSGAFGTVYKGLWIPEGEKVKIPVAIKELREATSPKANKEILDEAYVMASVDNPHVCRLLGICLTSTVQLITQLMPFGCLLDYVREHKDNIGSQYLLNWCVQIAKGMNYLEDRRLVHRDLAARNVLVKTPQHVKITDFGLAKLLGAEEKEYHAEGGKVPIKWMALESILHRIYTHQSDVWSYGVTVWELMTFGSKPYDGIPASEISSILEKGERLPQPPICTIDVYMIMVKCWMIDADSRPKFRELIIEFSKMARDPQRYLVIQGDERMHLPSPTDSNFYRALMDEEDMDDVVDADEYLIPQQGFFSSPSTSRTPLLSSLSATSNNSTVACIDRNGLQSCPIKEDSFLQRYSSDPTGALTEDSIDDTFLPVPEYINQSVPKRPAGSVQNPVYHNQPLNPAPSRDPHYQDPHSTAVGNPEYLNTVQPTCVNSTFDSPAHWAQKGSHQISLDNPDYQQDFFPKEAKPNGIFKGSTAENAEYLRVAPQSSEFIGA
Chain of Torsin-1A-interacting protein 1 (Homo sapiens) (Q5JTV8 whole entry, looked up): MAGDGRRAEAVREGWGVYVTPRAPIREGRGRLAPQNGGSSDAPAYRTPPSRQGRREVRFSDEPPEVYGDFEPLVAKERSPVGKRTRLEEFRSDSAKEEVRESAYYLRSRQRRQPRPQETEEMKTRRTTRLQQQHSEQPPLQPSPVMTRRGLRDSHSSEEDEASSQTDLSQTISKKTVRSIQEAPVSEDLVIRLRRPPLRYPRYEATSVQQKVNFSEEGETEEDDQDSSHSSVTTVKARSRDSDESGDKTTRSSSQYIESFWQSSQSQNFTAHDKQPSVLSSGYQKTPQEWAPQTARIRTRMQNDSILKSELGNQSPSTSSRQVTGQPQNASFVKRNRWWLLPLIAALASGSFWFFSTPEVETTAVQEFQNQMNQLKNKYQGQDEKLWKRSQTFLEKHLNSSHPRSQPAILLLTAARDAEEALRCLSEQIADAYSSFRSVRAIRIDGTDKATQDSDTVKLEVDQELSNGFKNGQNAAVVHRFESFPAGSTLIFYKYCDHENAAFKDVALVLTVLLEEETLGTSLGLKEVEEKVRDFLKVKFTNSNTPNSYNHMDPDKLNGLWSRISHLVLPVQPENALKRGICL
Chain of Follistatin-related protein 3 (Homo sapiens) (O95633 whole entry, looked up): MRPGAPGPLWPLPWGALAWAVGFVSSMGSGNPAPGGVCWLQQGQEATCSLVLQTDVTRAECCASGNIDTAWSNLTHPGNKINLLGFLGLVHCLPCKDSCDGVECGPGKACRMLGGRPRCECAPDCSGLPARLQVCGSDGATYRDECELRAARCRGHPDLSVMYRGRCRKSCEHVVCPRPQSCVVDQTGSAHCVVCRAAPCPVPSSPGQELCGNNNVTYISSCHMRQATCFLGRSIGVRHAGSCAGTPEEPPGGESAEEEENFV
Chain of Fibroblast growth factor 10 (Homo sapiens) (O15520 whole entry, looked up): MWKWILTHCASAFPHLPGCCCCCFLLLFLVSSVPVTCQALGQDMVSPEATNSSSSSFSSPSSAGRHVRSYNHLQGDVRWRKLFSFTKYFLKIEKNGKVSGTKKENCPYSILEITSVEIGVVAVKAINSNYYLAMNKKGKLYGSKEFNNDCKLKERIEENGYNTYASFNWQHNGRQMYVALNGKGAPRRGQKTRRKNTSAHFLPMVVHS
Chain of Left-right determination factor 2 (Homo sapiens) (O00292 whole entry, looked up): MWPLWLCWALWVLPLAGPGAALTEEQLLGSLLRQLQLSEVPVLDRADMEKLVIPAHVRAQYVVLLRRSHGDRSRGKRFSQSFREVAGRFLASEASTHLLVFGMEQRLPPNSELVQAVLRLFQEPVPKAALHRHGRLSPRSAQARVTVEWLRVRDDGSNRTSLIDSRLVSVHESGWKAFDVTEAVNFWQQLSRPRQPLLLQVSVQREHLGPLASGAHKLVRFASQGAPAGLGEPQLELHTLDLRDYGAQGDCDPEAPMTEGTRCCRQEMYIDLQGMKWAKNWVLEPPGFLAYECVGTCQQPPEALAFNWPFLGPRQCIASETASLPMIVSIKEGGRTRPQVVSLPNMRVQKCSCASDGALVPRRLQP
Chain of Dickkopf-related protein 1 (Homo sapiens) (O94907 whole entry, looked up): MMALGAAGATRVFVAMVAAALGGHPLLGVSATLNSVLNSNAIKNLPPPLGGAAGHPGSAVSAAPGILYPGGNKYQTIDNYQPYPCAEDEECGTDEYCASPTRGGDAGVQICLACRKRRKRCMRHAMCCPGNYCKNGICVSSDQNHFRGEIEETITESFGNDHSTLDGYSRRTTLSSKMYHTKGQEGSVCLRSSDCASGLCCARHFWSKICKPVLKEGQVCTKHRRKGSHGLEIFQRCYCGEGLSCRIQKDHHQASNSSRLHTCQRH

Row | Structure (SMILES) | composite z-score [1] | composite z-score [2] | composite z-score [3] | z-score [4] | composite z-score [5] | composite z-score [6] | composite z-score [7] | composite z-score [8] | composite z-score [9] | composite z-score [10] | composite z-score [11] | z-score [12] | composite z-score [13] | composite z-score [14] | composite z-score [15] | composite z-score [16] | composite z-score [17] | composite z-score [18] | composite z-score [19] | composite z-score [20]
1 | CC(C)C(=C=CC[C@@H](O)c1ccc(OCCO)cc1)C[C@@H](O)COCc1ccccc1 | 0.413 | -0.133 | -0.222 | -1.97 (inactive) | 1.23 | 0.099 | -0.516 | 0.478 | -0.198 | 0.992 | 0.702 | -0.453 | 0.164 | -0.774 | -0.918 | 0.505 | -0.0553 | 0.526 | 1.51 | 0.119
2 | CC(=O)NCCCC[C@@H]1NC(=O)[C@@H]2C[C@H](C(=O)NCCCCCNC(=O)CS)[C@H](c3cccc(OCCO)c3)N2C1=O | 1.16 | -0.394 | -0.155 | -2.01 (inactive) | 0.0349 | -0.0868 | 0.724 | 1.07 | 1.11 | 0.337 | -0.0596 | -0.652 | 0.837 | -0.646 | -0.754 | -0.214 | -0.0533 | -0.0533 | -0.443 | -0.0629
3 | [N-]=[N+]=NCc1ccccc1C[C@]1(C(N)=O)COC(c2ccc(OCCCO)cc2)=N1 | 0.806 | 1.13 | 1.36 | -1.52 (inactive) | 0.23 | 0.812 | -1.04 | -0.0511 | -0.2 | 0.636 | 0.202 | -0.17 | -0.993 | 2.01 | 1.2 | -0.0286 | -0.0441 | -0.169 | 2.59 | 1.58
4 | O=C(CS)NCCCCCCNC(=O)[C@@H]1C[C@@H]2C(=O)NCC(=O)N2[C@@H]1c1cccc(OCCO)c1 | 1.49 | -0.293 | 0.632 | 0.288 (inactive) | 0.331 | 0.837 | -0.149 | -0.16 | 0.139 | -0.755 | 1.41 | -0.895 | -0.709 | 2.44 | -0.215 | -0.177 | -0.188 | -0.652 | 1.21 | 1.1
5 | CCC(CC)C(O)C1C=CC2C(=O)NC(=O)C2N1Nc1ccccn1 (stereo not given) | 0.259 | 0.572 | -0.705 | 1.17 (inactive) | 0.269 | 0.291 | 0.384 | 0.584 | 0.816 | 1.29 | 0.365 | -0.642 | 0.255 | 0.0646 | -0.161 | -0.0704 | -0.217 | 0.455 | 0.275 | 0.512
6 | CN1C(=O)C2C=CC(C(O)C#Cc3ccccc3)N(N3CCCCC3)C2C1=O (stereo not given) | 1.68 | 1.01 | 1.09 | 0.762 (inactive) | 0.945 | 0.216 | 0.568 | 0.731 | 0.0369 | 1.18 | -1.16 | -0.451 | 0.414 | 1.19 | 0.657 | 0.234 | 0.668 | 0.564 | 0.494 | 1.04
7 | C=CCC(OC(C)=O)[C@@H]1[C@@H](N(Cc2ccc(-c3ccccc3)cc2)C(=O)Cc2ccc(OC)cc2)c2cc(OCCCO)ccc2N1C(=O)Cc1ccc2ccccc2c1 (stereo not given in full) | -0.324 | -0.0834 | 0.308 | 0.247 (inactive) | -0.437 | -0.299 | -0.163 | -0.0274 | -0.0237 | 1.06 | -0.285 | -1.14 | -0.305 | -0.247 | 0.831 | -0.0297 | -0.0769 | -0.366 | -0.172 | 0.87
8 | COCCOC(=O)N1C(=O)[C@@]2(c3ccccc31)[C@H](c1ccccc1OCCO)N1[C@H](c3ccccc3)[C@H](c3ccccc3)OC(=O)[C@H]1[C@@H]2C(=O)N1CCN(c2ncccn2)CC1 | 1.21 | 0.386 | 0.72 | -0.869 (inactive) | 0.357 | 0.852 | 0.792 | 0.555 | 0.471 | -0.0468 | 0.771 | -2.73 | 0.567 | 1.69 | 0.614 | -0.096 | 0.199 | 0.441 | 1.24 | 1.46
9 | CN(C)CCCCCCNC(=O)[C@H]1C[C@H]2C(=O)N3CCC[C@H]3C(=O)N2[C@H]1c1ccc(O)cc1 | 1.42 | 0.11 | 0.0341 | -0.8 (inactive) | 1.28 | 1.35 | 1.6 | 1.44 | 1.25 | 1.08 | 1.12 | 1.42 | 1.44 | -1.17 | -2.33 | -0.0598 | 0.178 | 0.0459 | 1.29 | 0.73
10 | COc1cc2c(cc1OC)CN(C(=O)[C@@H]1[C@H]3C(=O)O[C@H](c4ccccc4)[C@H](c4ccccc4)N3[C@H](c3ccc(O)cc3)[C@@]13C(=O)Nc1ccccc13)CC2 | 1.66 | -0.22 | 0.104 | -0.764 (inactive) | 0.397 | 1 | -0.0444 | 0.346 | 0.27 | -0.131 | 1.39 | -1.74 | 0.0147 | 0.457 | 0.603 | -0.154 | -0.167 | -0.321 | 0.688 | 1.74
11 | C=CCNC(=O)[C@@H]1[C@H]2C(=O)O[C@H](c3ccccc3)[C@H](c3ccccc3)N2[C@H](c2ccccc2OCCO)[C@@]12C(=O)N(C(=O)OCCOC)c1ccccc12 | 1.54 | -0.0073 | -0.0387 | -0.108 (inactive) | 1.27 | 1.33 | 0.828 | 1.44 | 0.825 | 0.843 | 1.43 | -2.64 | 0.877 | 0.926 | -0.464 | 0.132 | 0.126 | -0.331 | 0.784 | 1.25
